Compounds without any hit were thinned out: in the full panel of roughly 83,000, 20% have a hit.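 Each cell line was grown in a 96-well plate and treated with one concentration of compound for 48 hours. Values below 10 were considered active.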 Unmarked numbers belong to inactive results. Activity calls are given as the source filed them.
tested on: MDA-MB-435 melanoma; test: NCI-60 one-dose screen, 48 h (100 = growth as untreated, 0 = no growth, -100 = all killed); settings: 10 µM unless noted

| SMILES | growth |
| --- | --- |
| CC(=O)Oc1c2c(nc3c1c1ccccc1n3Cc1ccccc1)-c1ccccc1C2 | 98.2% |
| C/C(=C\c1cnc(C)s1)[C@@H]1C[C@@H]2O[C@@H]2CCC[C@H](C)[C@H](O)[C@@H](C)C(=O)C(C)(C)[C@@H](O)CC(=O)O1 | 4.21% (active) |
| OCCNc1nc(NCCO)nc(Nc2ccc(C3=NN(c4cc(Cl)cc(Cl)c4)C(c4ccc(C(F)(F)F)cc4)C3)cc2)n1 (configuration not stated) | 42.1% |
| CCOCCc1c(O)nc(SC)[nH]c1=O | 120% |
| CN(C)[C@@H]1C(=O)C(C(N)=O)=C(O)[C@@]2(O)C(=O)C3=C(O)c4c(O)cc(CN5CCc6ccccc6C5)c(Cl)c4C[C@H]3C[C@@H]12 | -75.7% (active) |
| CCCCn1c(=O)c(/C=C/C(=O)/C=C/c2cc3ccccc3n(CCCC)c2=O)cc2ccccc21 | -65.2% (active) |
| CCOC(=O)c1c(C)nc2c(c1N)CC(=O)N2CCc1ccccc1 | 8.84% (active) |
| C#CCOC(=O)[C@]1(C)CCC[C@]2(C)[C@H]3C[C@H]4C(C(C)C)=C[C@]3(CC[C@H]21)[C@@H]1C(=O)CCC(=O)[C@@H]14 | 97.7% |
| C/C(=N/Nc1nc2ccccc2n1C)c1ccccn1 | 32.5% |
| C#C[C@@]1(O)[C@@H](CO)O[C@@H](n2cc(-c3ccco3)c3c(N)ncnc32)[C@@H]1O | 66.4% |
| CC(=O)c1ccc(NC(=O)CSc2nnc(-c3cc(-c4ccc(Cl)cc4)nc4ccccc34)o2)cc1 | 85.5% |
| N#Cc1ccc(Oc2ccc3ccc(=O)oc3c2)cc1 | 120% |
| C=C(C)[C@@H]1CC[C@]2(C(=O)O)CC[C@]3(C)[C@H](CC[C@@H]4[C@@]5(C)C[C@@H](CC#Cc6ccc(Cl)cc6)C(=O)C(C)(C)[C@@H]5CC[C@]43C)[C@@H]12 | 46.6% |
| CN1CCN(S(=O)(=O)O[C@@H]2C(=O)N(c3cc4c5ccccc5ccc4c4ccccc34)[C@H]2c2ccc(F)cn2)CC1 | 98.1% |
| Cc1cc(C)c2nc(Nc3nc(C)c(C)c(=O)[nH]3)nc(C)c2c1 | 15.7% |
| COC(=O)c1nc(-c2ccccc2)oc1S(=O)(=O)n1nc(C)cc1N | 79.6% |
| COc1ccc2cc(/C=C3\N=C(c4cc(OC)c(OC)c(OC)c4)OC3=O)c(OC)nc2c1 | 106% |
| O=C(CSC(=S)N1CCCCC1)Nc1ccccc1 | 110% |
| COc1cc(NC(=O)c2cc(O)c(C/C=C(\C)CCC=C(C)C)c(O)c2)cc2c1O[C@]1(C)CC[C@@H](O)C(C)(C)[C@H]1C2 | 10.2% |

| SMILES | growth |
| --- | --- |
| CCN1CCC[C@H]1c1cc(O)c2c(c1OC)C[C@H]1C[C@H]3[C@H](N)C(=O)C(C(N)=O)=C(O)[C@@]3(O)C(=O)C1=C2O | -4.48% (active) |
| O=c1c2ccccc2oc2ccc(OCCCCCCN3CCCCCC3)cc12 | 44.6% |
| NCCN1CCNCC1 | 105% |
| C=C(C)[C@@H]1CC[C@]2(C(=O)OCCOCCOCC[P+](c3ccccc3)(c3ccccc3)c3ccccc3)CC[C@]3(C)[C@H](CC[C@@H]4[C@@]5(C)CC[C@H](C)C(C)(C)[C@@H]5CC[C@]43C)[C@@H]12 | -93.7% (active) |
| O=C1CCC23OC(C(O)c4ccccc4N12)C1C(Br)=NOC13 (configuration not stated) | 96.2% |
| CCOC(=O)c1c(C)nc2c(c1N)/C(=C/c1ccccn1)C(=O)N2Cc1ccccc1 | 11.2% |
| C[C@H]1[C@H](C)CC[C@]2(C(=O)OCCCC[P+](c3ccccc3)(c3ccccc3)c3ccccc3)CC[C@]3(C)C(=CC[C@@H]4[C@@]5(C)CC[C@H](OC(=O)C(Cl)Cl)C(C)(C)[C@@H]5CC[C@]43C)[C@H]12 | -91.4% (active) |
| C=C1C(=O)O[C@H]2[C@H]1CC/C(COC(=O)n1ccnc1)=C\CC[C@@]1(C)O[C@@H]21 | 99.6% |
| CCOCc1cc(C(C)(C)C)ccc1O | 102% |
| COC(=O)c1ccc2c(c1)NC(=O)[C@@H]1CCCN21 | 100% |
| O=C(Nc1cccc(-c2cccc(F)c2)c1)C1CCN(Cc2cccc3cccnc23)CC1 | 35% |
| CCCCn1c(=O)c(/C=C/C(=O)/C=C/c2ccc(O)c(OC)c2)cc2ccc(Cl)cc21 | 2.81% (active) |
| N#Cc1ccc(C2C3=C(CCCC3=O)OC3=C2C(=O)c2ccccc2C3=O)cc1 (configuration not stated) | -77% (active) |
| COc1cc(-c2csc(NC(=O)Nc3ccc(C(F)(F)F)cc3)n2)cc(OC)c1OC | -26.9% (active) |
| Cc1c(Cl)cccc1NC(=O)c1sc2nc3c(cc2c1N)COCC3 | -20% (active) |
| CCN(CC)CC#CCOC(=O)[C@]1(C)CCC[C@]2(C)[C@H]3C[C@H]4C(C(C)C)=C[C@]3(CC[C@H]21)[C@@H]1C(=O)CCC(=O)[C@@H]14 | 74% |
| CC(C)(C)c1nn(-c2ccccc2)c2c1COCN2Cc1ccc(Cl)cc1 | 100% |
| O=C(Nc1nc2ccc(C(F)(F)F)cc2s1)c1cc(Cl)ccc1O | 10.2% |

— PubChem BioAssay (NCI)
